Results: PubChem BioAssay (NCATS)
Inconclusive results are not listed. Activity calls are given as the source filed them. Calls come from the whole dose curve; as a rule, active = well fitted cell-killing curve with a large enough effect; inconclusive = small, poorly fitted or top-dose-only effect; inactive = flat fitted curve, though single readings scatter.

Assay: Cellular viability qHTS for adrenocortical cancer (ACC) cell line SW-13 (AID 1963989); note: nearly all actives have a fitted effect of over 65% in size;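 for activity (max response): cells grown in serum-free medium with ITS supplement; % is set by controls: 0 for no effect and ±100 for the full control effect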
Conditions: SW-13 ACC cells viability, CellTiter-Glo, 48 h; activity (max response): stronger effect = lower value
How it was run: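 Compound titrations (up to 46 uM final, in DMSO) were applied to SW-13 cells for 48 h at 37C/5% CO2. Reading used CellTiter-Glo after 20 min at room temperature; fitted curves yielded IC50 and efficacy.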
Potency is the fitted concentration of half-maximal effect.

Structure (SMILES)	activity (max response)	Potency
CCCCCC1Nc2cc(C(F)(F)F)c(S(N)(=O)=O)cc2S(=O)(=O)N1 (stereo not given)	4.72% (inactive)	
CCC(CN)=C(c1ccccc1)c1ccccc1	-12.8% (inactive)	
C[C@@H](Oc1cc(-c2cnn(C3CCNCC3)c2)cnc1N)c1c(Cl)ccc(F)c1Cl		3.55 µM (active)
CC(=O)[C@H]1CC[C@H]2[C@@H]3C=CC4=CC(=O)CC[C@@]4(C)[C@@H]3CC[C@]12C	-20.4% (inactive)	
CS(=O)(=O)Oc1ccc2c(NC(N)=O)c(C(=O)c3ccc(Cl)cc3Cl)oc2c1	-2.55% (inactive)	
COC(=O)[C@H]1[C@H]2C[C@@H]3c4[nH]c5cc(OC)ccc5c4CCN3C[C@H]2C[C@@H](OC(=O)c2cc(OC)c(OC)c(OC)c2)[C@@H]1OC	-15.6% (inactive)	
CN1CCN(C2=Nc3ccccc3Oc3ccc(Cl)cc32)CC1	-13.7% (inactive)	
Fc1ccc([C@@H]2CCNC[C@H]2COc2ccc3c(c2)OCO3)cc1	-15.4% (inactive)	
Cc1cc(=O)c2c(O)c3c(O)cc(=O)c4c3c3c(cc(O)c1c23)C(C)(C)C=4O		1.78 µM (active)
C#CCN(C)CCCOc1ccc(Cl)cc1Cl	-17.3% (inactive)	
CC(C)C(=O)Nc1cccc(C2CN3CCSC3=N2)c1 (stereo not given)	-3.96% (inactive)	
CC(CC1c2ccccc2CCc2ccccc21)CN(C)C (stereo not given)	-20.3% (inactive)	
Cc1nnc(SCC2=C(C(=O)O)N3C(=O)[C@@H](NC(=O)Cn4cnnn4)[C@H]3SC2)s1	10% (inactive)	
O=C1NC(=O)/C(=C\c2ccc(-c3ccc(F)cc3)o2)S1	3.49% (inactive)	
CS(=O)(=O)N1CCN(Cc2cc3nc(-c4cccc5[nH]ncc45)nc(N4CCOCC4)c3s2)CC1		17.8 µM (active)
C[C@@H]1C[C@H]2[C@@H]3CCC4=CC(=O)C=C[C@]4(C)[C@@]3(F)[C@@H](O)C[C@]2(C)[C@H]1C(=O)CO	1.09% (inactive)	
CCCCCOc1ccc(C2SC(=O)NC2=O)cc1OCC (stereo not given)	-6.25% (inactive)	
NC(=O)C(=O)N/N=C/c1ccc([N+](=O)[O-])o1	-15.1% (inactive)	
CC(=O)OC/C=C(C)/C=C/C=C(C)/C=C/C1=C(C)CCCC1(C)C	4.17% (inactive)	
C[C@@H](O[C@H]1OCCN(Cc2n[nH]c(=O)[nH]2)[C@H]1c1ccc(F)cc1)c1cc(C(F)(F)F)cc(C(F)(F)F)c1		18.4 µM (active)
CC1CC(=O)NN=C1c1ccc(NCC(C)(C)NCC(O)COc2cc(Cl)ccc2C#N)cc1 (stereo not given)	-8.94% (inactive)	

Assay: Cellular viability qHTS for adrenocortical cancer (ACC) cell line NCI-H295R (AID 1963990); note: nearly all actives have a fitted effect of over 60% in size;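 for activity change, negative = viability loss: 0% = DMSO only wells and -100% = full killing with cytotoxic reference compound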
Conditions: CellTiter-Glo ATP luminescence, 48 h; series mostly up to 46.1 µM; activity change, negative = viability loss: at the top concentration
How it was run: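 Readout: CellTiter-Glo luminescence, 20 min RT. Exposure: 48 h, 37C/5% CO2. Cells: NCI-H295R, ITS-DMEM serum-free. Range: up to 46 uM. Analysis: 4PL fit, IC50 plus efficacy.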

Structure (SMILES)	activity change, negative = viability loss	Potency
CS(=O)(=O)Oc1ccc2c(NC(N)=O)c(C(=O)c3ccc(Cl)cc3Cl)oc2c1	-5.28% (inactive)	
Cc1cc(=O)c2c(O)c3c(O)cc(=O)c4c3c3c(cc(O)c1c23)C(C)(C)C=4O		2.24 µM (active)
NC(=O)c1cnc(N[C@@H]2CCCC[C@@H]2N)nc1Nc1cccc(-n2nccn2)c1		25.1 µM (active)
CCOc1ccn(-c2ccc(F)cc2)c(=O)c1C(=O)Nc1ccc(Oc2ccnc(N)c2Cl)c(F)c1		14.1 µM (active)
